Test results taken from PubChem BioAssay (EPA / NIEHS).
The source made the active and inactive calls. The calls were made as follows: active = hit-call score of the fitted dose curve at least 0.9, where 1 is the maximum; inactive = score below 0.9.

Test: IUF_NPC1_viability_72hr: Viability Assessment at 72 hours in the Leibniz Research Institute for Environmental Medicine (IUF) Neural Progenitor Cell Proliferation Assay (NPC1) (AID 2284209)
Procedure: IUF_NPC1 is a cell-based, multiplexed assay that uses hNPC, a human primary neural progenitor cells, with measurements taken at 72 hours after chemical dosing in a 96-well plate. Human neural progenitor cells (hNPC) are generated from human fetal brain cortex at gestational week (GW) 16-19. Grown in suspension culture and under proliferative conditions (proliferation media and growth factors), these cells represent neural progenitor cell proliferation. In the NPC1 assay, hNPC's are exposed to the test compound for 72h. Cell proliferation is assessed as an increase in sphere area using automated phase contrast imaging and as incorporation of Bromodeoxyuridine (BrdU) during DNA synthesis using a luminescence-based cell proliferation ELISA. In parallel, the cell viability is assessed using an alamar blue viability assay and the cytotoxicity using a lactate dehydrogenase dependent membrane integrity assay.IUF_NPC1_viability_72hr is one of 4 assay components measured from the IUF_NPC1 assay. It is designed to measure cell viability assessed as mitochondria-dependent reduction of resazurin to resorufin using the alamar blue cell viability assay. Viability is measured as a fluorescence signal (relative fluorescence unit) in a multiplate reader. Data from the IUF_NPC1_viability component was analyzed at the endpoint IUF_NPC1_viability in the positive analysis fitting direction relative to DMSO as the negative control and baseline of activity. Using a type of viability reporter, gain or loss-of-signal activity can be used to understand viability effects.
After the cell expansion period, the cells are cultured for up to four weeks in which they are passaged every week. Between one to three days after passaging, depending on the size chosen for passaging, spheres at a size of 0.3 mm are used in the assay. For the assessment of neural progenitor cell proliferation, the spheres are plated in poly-Hema coated 96-well U-bottom plates filled with proliferation medium containing growth factors (EGF and FGF). One 0.25 - 0.35 mm big sphere is plated in the middle of each well. Within 3 days NPCs proliferate and grow in size. Cultivation during the test method is performed at 37C and 5% CO2 at a pH of 7.2-7.6. As a positive control, spheres are cultivated in the absence of growth factors (EGF and FGF), which dramatically reduces proliferation. Exposure starts on the plating day (day 0) and is continued over three days, without chemical renewal, until the experiment is terminated. The assay is terminated by the assessment of cell viability, cytotoxicity, and proliferation by BrdU. All endpoints are generated from the same experimental run and from each well/sphere in the 96-well plate.

Structure (SMILES)	outcome	AC50
CC[C@H](C)[C@H]1O[C@]2(C=C[C@@H]1C)C[C@@H]1C[C@@H](C/C=C(\C)[C@@H](O[C@H]3C[C@H](OC)[C@@H](O[C@H]4C[C@H](OC)[C@@H](O)[C@H](C)O4)[C@H](C)O3)[C@@H](C)/C=C/C=C3\CO[C@@H]4[C@H](O)C(C)=C[C@@H](C(=O)O1)[C@]34O)O2 (tested in a mixture with another compound)	inactive	
O=C(O)COc1ccc(Cl)cc1Cl	inactive	
O=S(=O)(O)C(F)(F)C(F)(F)C(F)(F)C(F)(F)C(F)(F)C(F)(F)C(F)(F)C(F)(F)F	inactive	
COP(=O)(OC)OC=C(Cl)Cl		91.4 µM (active)
O=S1OCC2C(CO1)C1(Cl)C(Cl)=C(Cl)C2(Cl)C1(Cl)Cl (stereo not drawn)		2.63 µM (active)
CNC(=O)CSP(=S)(OC)OC	inactive	
CCC(C)(C)C(=O)OC1=C(c2ccc(Cl)cc2Cl)C(=O)OC12CCCCC2	inactive	
O=C(O)C(F)(F)C(F)(F)C(F)(F)C(F)(F)C(F)(F)C(F)(F)C(F)(F)F	inactive	
CC1(c2ccc(Oc3ccccc3)cc2)OC(=O)N(Nc2ccccc2)C1=O (stereo not drawn)	inactive	
CC1(C)C(C=C(Cl)Cl)C1C(=O)OC(C#N)c1ccc(F)c(Oc2ccccc2)c1 (stereo not drawn)	inactive	
COP(=S)(OC)Oc1ccc([N+](=O)[O-])cc1	inactive	
CC(C)N(C(=O)COc1nnc(C(F)(F)F)s1)c1ccc(F)cc1	inactive	
O=[N+]([O-])/N=C1\NCCN1Cc1ccc(Cl)nc1	inactive	
